M18AAP inhibitor – blocks P. falciparum M18 aspartyl aminopeptidase | recombinant PfM18AAP, H-Glu-NHMec fluorogenic cleavage | inhibition, % at 7.35 µM | 290,000 tested, 1.2% active | AID 1822;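 active means inhibition above the campaign mean inhibition over all tested compounds plus 3 SD, cut at about 28% in these data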;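 further: 0% = plate median of test compound wells and 100% = 2 mM ZnCl2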
ALR H2O2 inh – human ALR oxidase inhibition via reduced H2O2 | AID 485317 | 290,000 tested, 3.8% active | inhibition, % (test concentration not listed) | purified ALR, DTT oxidation, H2O2 HRP-luminol luminescence;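 active means mean replicate inhibition above about 79%, with every replicate also reaching it, limit read from the data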
Target sequence (P55789 whole entry, looked up): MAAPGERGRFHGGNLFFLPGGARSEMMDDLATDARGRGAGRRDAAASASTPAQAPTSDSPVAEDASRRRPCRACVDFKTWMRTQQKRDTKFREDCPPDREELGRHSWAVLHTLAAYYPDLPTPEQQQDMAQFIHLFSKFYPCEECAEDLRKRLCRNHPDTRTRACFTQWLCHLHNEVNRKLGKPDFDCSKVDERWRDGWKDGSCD
HIF activator – HIF pathway transcriptional activation; U2OS HRE-luciferase reporter, luminescence; normalized: DMSO 0%, desferrioxamine 100%; activation, % at 7.5 µM (by protocol); 300,000 tested, 0.32% active;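 active means mean activation of at least 10% of the iron chelator positive control signal, with at least half of replicates also reaching 10%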
SUMO Mot1 rescue – SUMOylation pathway inhibition by Mot1-301 growth rescue; S. cerevisiae Mot1-301 growth rescue, ATP luminescence, 38.5C; percent above DMSO median, 100 means doubled; growth rescue, % at 18.8 µM; 320,000 tested, 1% active; AID 2716;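 active means every valid replicate shows activation above 250% relative to neutral control wells; inactive means the rest, any valid replicate at or below 250%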;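 further: OY570 slx delta 5 strain wells were the positive control but not used for scaling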
* = called active by the depositor. The list is not random: actives were taken first. Their share in the collection is about 5.3%.

What do the screens show for `Cc1cccc(NC(=S)NCCc2ccccc2)c1C`?
M18AAP inhibitor: 7; ALR H2O2 inh: -2; HIF activator: 1; SUMO Mot1 rescue: 2

What do the screens show for `COc1cc(OC)c(OC)cc1C#N`?
M18AAP inhibitor: 1; ALR H2O2 inh: -54; HIF activator: 0; SUMO Mot1 rescue: 689*

How did Oc1cccc(N2Cc3ccccc3C2)c1 do in these assays?
M18AAP inhibitor: 10; ALR H2O2 inh: -26; HIF activator: 0; SUMO Mot1 rescue: -4

Results for Cc1cc2c3c(c1)C1(C(=O)N3C(C)(C)CC2C)C(C#N)=C(N)Oc2cc(O)ccc21 (configuration not stated) ?
M18AAP inhibitor: -1; ALR H2O2 inh: -21; HIF activator: -1; SUMO Mot1 rescue: -15

What do the screens show for `CCN(CC)C(=O)CN1CCC(c2nc3cc(C)c(C)cc3[nH]2)CC1`?
M18AAP inhibitor: 1; ALR H2O2 inh: -5; HIF activator: -3; SUMO Mot1 rescue: 15

Results for CC1(C)CC(=O)C(C=Nc2ccc(O)cc2)=C(O)C1 ?
M18AAP inhibitor: 5; ALR H2O2 inh: 99*; HIF activator: 0; SUMO Mot1 rescue: 99

Results for O=C(N/N=C(\Cc1ncc[nH]1)c1ccccc1)c1ccncc1 ?
M18AAP inhibitor: 3; HIF activator: -1; SUMO Mot1 rescue: -10

Results for CCN(CC)c1ccc2ccc(=O)oc2c1 ?
M18AAP inhibitor: 1; ALR H2O2 inh: 98*; HIF activator: 0; SUMO Mot1 rescue: -9

How did COC(=O)[C@@H](N)Cc1ccc(O)c(O)c1 do in these assays?
ALR H2O2 inh: 98*; SUMO Mot1 rescue: 2

Results for COc1cccc(/C=N\NC(=O)c2ccc(C)nc2)c1 ?
M18AAP inhibitor: 4; HIF activator: 2; SUMO Mot1 rescue: 7

How did CC(C)c1cc(=O)[nH]c(N2CCN(Cc3ccc4c(c3)OCO4)CC2)n1 do in these assays?
M18AAP inhibitor: 4; ALR H2O2 inh: -7; HIF activator: 0; SUMO Mot1 rescue: -19

How did CCCc1cc(C(=O)N2CCN(c3ccc(C(F)(F)F)cn3)CC2)sc1C do in these assays?
M18AAP inhibitor: 2; ALR H2O2 inh: -33; HIF activator: 0; SUMO Mot1 rescue: 153

What do the screens show for `COC(=O)c1[nH]c2ccc(C)cc2c1NC(=O)CN1CCN(c2ccccc2)CC1`?
M18AAP inhibitor: 4; ALR H2O2 inh: 44; HIF activator: 0; SUMO Mot1 rescue: 67

What do the screens show for `Cc1cccc(OCC(=O)Nc2cccc(O)c2)c1`?
M18AAP inhibitor: 5; ALR H2O2 inh: -13; HIF activator: 2; SUMO Mot1 rescue: -12

How did COc1cccc(C2Nc3ccccc3NC3=C2C(=O)CC(C)(C)C3)c1 (configuration not stated) do in these assays?
M18AAP inhibitor: 6; ALR H2O2 inh: 98*; HIF activator: 1; SUMO Mot1 rescue: 9

Results for O=C(O)Cc1sc(-c2ccccc2Cl)nc1-c1ccccc1 ?
M18AAP inhibitor: 1; ALR H2O2 inh: 99*; HIF activator: 0; SUMO Mot1 rescue: 1

What do the screens show for `CCCN(CCC)C(=O)Cn1c(=O)n(CCCCC(=O)NCc2ccco2)c(=O)c2ccccc21`?
M18AAP inhibitor: -3; ALR H2O2 inh: -4; HIF activator: 0; SUMO Mot1 rescue: 294*

Results for Cc1ncc(CSc2nc3ccccc3[nH]2)c(N)n1 ?
M18AAP inhibitor: -2; ALR H2O2 inh: 88*; HIF activator: 0; SUMO Mot1 rescue: -9

How did COC(=O)CCc1c(C)c(C(=O)c2cc(OC)c(OC)c(OC)c2)c2ccccn12 do in these assays?
M18AAP inhibitor: 0; ALR H2O2 inh: -2; HIF activator: 6; SUMO Mot1 rescue: -17

Results for CCOC(=O)Cc1csc(NC(=O)CSc2nc(=O)[nH]c3c2CCC3)n1 ?
ALR H2O2 inh: -298; HIF activator: 0; SUMO Mot1 rescue: -11

How did O=C(O)CCNc1cc(N2CCN(C(=O)c3ccco3)CC2)c2noc3c2c1C(=O)c1ccccc1-3 do in these assays?
M18AAP inhibitor: 35*; ALR H2O2 inh: 57; HIF activator: -1; SUMO Mot1 rescue: -22

What do the screens show for `O=C(NCc1cccnc1)[C@@H]1CC=C[C@@H]2CCN(Cc3ccccc3)C(=O)[C@@H]21`?
ALR H2O2 inh: -3; HIF activator: -1; SUMO Mot1 rescue: -13

Results for CC(=O)Nc1ccc(S(=O)(=O)N2CCN=C2SCc2cccc(C)c2)cc1 ?
M18AAP inhibitor: 5; ALR H2O2 inh: 5; HIF activator: 0; SUMO Mot1 rescue: 12

Results for COc1cccc2sc3ccc(NCc4ccc5c(c4)OCO5)cc3c(=O)c12 ?
M18AAP inhibitor: 8; ALR H2O2 inh: 92*; HIF activator: 2; SUMO Mot1 rescue: 113

Results for CCn1nc(NS(=O)(=O)c2ccccc2)c2cc3cc(C)ccc3nc21 ?
M18AAP inhibitor: 5; ALR H2O2 inh: 81*; HIF activator: 0; SUMO Mot1 rescue: 18

Results for CC1=C(C)CC2(SC1)C(=O)N(c1ccccc1)N=C2N (configuration not stated) ?
M18AAP inhibitor: 14; ALR H2O2 inh: 94*; HIF activator: 1; SUMO Mot1 rescue: -13

What do the screens show for `CC(C)COCC(O)CCC(=O)NNC(=S)Nc1ccccc1` (configuration not stated)?
M18AAP inhibitor: 16; ALR H2O2 inh: 93*; HIF activator: 1; SUMO Mot1 rescue: 1

What do the screens show for `COc1cc(/C=N/NC(=O)CC(=O)NC2CCCCC2)ccc1O`?
M18AAP inhibitor: -3; ALR H2O2 inh: 99*; HIF activator: 1; SUMO Mot1 rescue: 123

How did O=C(N1CCOCC1)N1CCN(c2ccccc2)CC1 do in these assays?
M18AAP inhibitor: 0; ALR H2O2 inh: 54; HIF activator: 0; SUMO Mot1 rescue: -13

Results for Cc1ccccc1NC(=O)Nc1cccs1 ?
M18AAP inhibitor: 15; ALR H2O2 inh: 65; HIF activator: 0; SUMO Mot1 rescue: 596

What do the screens show for `CN(C)Cc1c(O)ccc2ccccc12`?
M18AAP inhibitor: 8; ALR H2O2 inh: 11; HIF activator: 0; SUMO Mot1 rescue: 105

How did Nc1ccccc1Nc1nc2ccccc2[nH]1 do in these assays?
M18AAP inhibitor: 18; ALR H2O2 inh: 99*; HIF activator: 2; SUMO Mot1 rescue: -13

How did S=C(N/N=C/c1ccccc1Cl)Nc1cccc(Cl)c1Cl do in these assays?
M18AAP inhibitor: -8; ALR H2O2 inh: 5; HIF activator: 2; SUMO Mot1 rescue: -7

How did COc1cc(/C=C(\C#N)c2ccccn2)cc(OC)c1O do in these assays?
M18AAP inhibitor: 13; ALR H2O2 inh: 98*; HIF activator: 1; SUMO Mot1 rescue: 50

What do the screens show for `CCCc1cc(=O)[nH]c(SCc2nc3ccc([N+](=O)[O-])cc3[nH]2)n1`?
M18AAP inhibitor: 2; ALR H2O2 inh: 99*; HIF activator: 0; SUMO Mot1 rescue: 0

Results for COc1cc(-c2nnc3sc(C4CCCCC4)nn23)cc(OC)c1OC ?
M18AAP inhibitor: 4; ALR H2O2 inh: -2; HIF activator: 0
